Screening data (PubChem BioAssay)
Pf growth 48h – Primary qHTS for delayed death inhibitors of the malarial parasite plastid, 48 hour incubation | 5.9% of 310,000 active | Potency, µM (doses to about 28.7 µM), for inactives: at the top dose activity change, negative = inhibition, usual class: inhibitors | P. falciparum luciferase growth in erythrocytes, 48 h; further: potency means the concentration at half of the fitted maximal effect; on the % scale 0 is the no-effect control and ±100 the full control effect
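Luciferase-expressing P. falciparum in infected erythrocytes (2% hematocrit, 0.1% parasitemia final) in RPMI 1640/0.5% Albumax were exposed to compound for 48 hours at 37 C, 5% CO2; growth read as luminescence.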
AMA1-RON2 inh – qHTS for Inhibitors of AMA1-RON; Towards Development of Antimalarial Drug Lead: Primary Screen | Potency, µM (top dose mostly 58.2 µM), inactives show at the top dose activity change, negative = inhibition, actives largely listed as inhibitors | Plasmodium falciparum AMA1 (3D7) - RON2 peptide interaction | AlphaScreen AMA1-biotinylated RON2 peptide binding | 0.2% of 360,000 active;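 further: potency means the concentration at half of the fitted maximal effect; 0% = vehicle wells and -100% = peptide control; nearly all actives have a fitted effect of over 45% in size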
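AMA1 (3D7) with his tag at 25 nM final met compounds first, then biotinylated RON2 peptide at 25 nM; detection used donor plus acceptor beads, 10 µg/mL apiece, read by AlphaScreen after 30 min at room temperature.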
Shiga toxin inh – A qHTS for Small Molecule Inhibitors of Shiga Toxin | Vero cells, Shiga toxin protein synthesis inhibition reporter | inhibition, % at 38.7 µM | 9.2% of 290,000 active; in the data active means inhibition mostly above about 28%, no sharp cut-off; inactive means mostly below about 43%; further: 0% is about no effect
Pf growth 96h – Primary qHTS for delayed death inhibitors of the malarial parasite plastid, 96 hour incubation; P. falciparum luciferase reporter growth, 96 h; Potency, µM (highest dose often 28.7 µM), for inactives: at the top dose activity change, negative = inhibition, most hits filed as inhibitors; AID 504834, 2011; 6.9% of 320,000 active; further: potency means the concentration at half of the fitted maximal effect; on the % scale 0 is the no-effect control and ±100 the full control effect
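Readout is luminescence from an integrated firefly luciferase in P. falciparum. Red cells, 2% hematocrit and 0.05% parasitemia final, were cultured with compound through two parasite generations (96 hours) at 37 C, 5% CO2.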
Cycloheximide cs – Cycloheximide Counterscreen for Small Molecule Inhibitors of Shiga Toxin; cell reporter, cycloheximide protein synthesis inhibition counterscreen; max response, %; 12% of 300,000 active; AID 2314, 2010; in the data active means max response mostly above about 13%, no sharp cut-off; inactive means mostly below about 14%; further: read at 38.3 µM for the half of the compounds with a filed dose; 0% is about no effect
SARS PLP yeast – qHTS of Yeast-based Assay for SARS-CoV PLP; S. cerevisiae expressing SARS-CoV PLpro, growth rescue; Potency, µM (doses to about 32.9 µM), without a hit: at the highest dose activity, positive = growth rescue, actives largely listed as activators; 0.19% of 330,000 active; AID 485353, 2010; calls by dose curve; further: potency means the concentration at half of the fitted maximal effect; 0% is about no effect; nearly all actives have a fitted effect of over 55% in size
An asterisk follows results filed as active; ? = inconclusive; . = no result shown; [ ] = another dose, or the depositor's remark. Shown are actives, neighbours in structure and some others; about 19% of the full set was active somewhere. Unless noted, the call rests on the fitted dose curve; in most records, active means well fitted curve in the direction sought with a large enough effect; inconclusive means small, poorly fitted or top-dose-only effect, or another doubt; inactive means no such curve, though single readings can be large; an effect the other way counts as inactive or inconclusive.

SMILES | Pf growth 48h | AMA1-RON2 inh | Shiga toxin inh | Pf growth 96h | Cycloheximide cs | SARS PLP yeast
O=C(Nc1ccc2sccc2c1)c1ccc(Cl)s1 | 25% | 0% | 39* | 107% | 33* | -3%
CCOC(=O)N1CCN(c2nc(SC)nc3sc4c(c23)CC(C)(C)OC4)CC1 | 3.7µM* | -3% | 3 | . | -1 | 4%
O=C(COc1ccc(Cl)cc1Cl)N1CCCC1 | . | 36% | -3 | -14% | 1 | -3%
COc1cc(/C=N/NC(=O)CCn2c3ccccc3c3ccccc32)ccc1O | -5% | -7% | 15 | 1% | -2 | -2%
COc1cc(N)c(Cl)cc1C(=O)OCC(=O)NCc1cccs1 | . | 16% | . | . | . | -3%
Cc1c(CN2CCC(CO)(Cc3cccc(C(F)(F)F)c3)CC2)c2ccccc2n1C | 3.7µM* | -28% | -15 | ? | -5 | -2%
CCN1CCN(c2cc(C)c3cc(NC(=O)c4cnccn4)ccc3n2)CC1 | . | 0% | 24 | -20% | 4 | -6%
COc1ccc(C(=O)NCc2nnc(SCC(=O)N3CCCC3)o2)cc1OC | -10% | 11% | -4 | 43% | -3 | 10%
O=S(=O)(c1ccc(Br)s1)N1CCN(c2ccc(F)cc2)CC1 | ? | 11% | -4 | -3% | 11 | -1%
CCc1ccc2[nH]c(=O)c(C(c3nnnn3CCOC)N3CCN(c4ccccc4)CC3)cc2c1 (configuration not stated) | ? | 2% | 2 | -4% | -2 | 1%
Cc1cc(N2CCOCC2)ccc1/C=C1\C(=O)NC(=O)N(c2ccccc2)C1=O | 19% | 0% | -19 | -12% | 15 | -2%
CCCC(=O)N(Cc1cc(=O)[nH]c2ccccc12)c1ccccc1OC | 7.4µM* | -3% | -5 | 12µM* | 1 | -2%
CCN(CC)S(=O)(=O)c1ccc(N2CCCC2)c(NC(=O)c2nn(C)c(=O)c3ccccc23)c1 | 13µM* | -6% | . | 13µM* | . | -12%
Cc1ccc(C(=O)Nc2cccnc2Cl)cc1Cl | 144% | 6% | . | 3% | 35* | -8%
COc1cccc(C(=O)C2CCCN(C(=O)c3ccccn3)C2)c1 (configuration not stated) | 15% | -1% | -9 | ? | -4 | 12%
Cc1csc(NC(=O)Cc2ccc(F)cc2)n1 | 100% | -8% | 77* | 156% | 34* | 2%
Cc1ccc(-c2csc(NC(=O)CSc3nc(C)cc(=O)[nH]3)n2)cc1 | . | 1% | 28 | ? | 31* | ?
Cc1ccc(C)c(SCC(=O)c2ccc[nH]2)c1 | 22% | -11% | 56* | 21% | 42* | -5%
Cc1cc(C)n(S(=O)(=O)c2ccc3oc(=O)ccc3c2)n1 | 20% | 0% | 39 | -1% | -4 | -4%
c1ccc(CN2CCN(c3ncccn3)CC2)cc1 | -20% | 5% | -4 | 3% | 2 | 2%
Cc1ncc([N+](=O)[O-])n1CCOC(=O)NC(NCc1ccccc1Cl)C(Cl)(Cl)Cl (configuration not stated) | ? | 19% | -10 | ? | -1 | -48%
Cc1ccc(NC(=O)CCN2C(=O)c3ccccc3S2(=O)=O)cc1C | -77% | 22% | . | 0% | . | -4%
CCc1ccc(-c2cc(C)no2)cc1S(=O)(=O)N1CCOc2ccc(C)cc21 | 2.9µM* | 3% | -3 | ? | 2 | -1%
Cc1c(CCOC(=O)c2ccc(Cl)cc2Cl)sc[n+]1CC(=O)c1ccccc1 | . | -10% | . | . | . | -1%
COc1ccc(/C(C)=N/Nc2ccc(C(=O)O)cc2)c(OC)c1 | 191% | -20% | 53* | 200% | 61* | 12%
SMILES | Pf growth 48h | AMA1-RON2 inh | Shiga toxin inh | Pf growth 96h | Cycloheximide cs | SARS PLP yeast
Cc1ccc(C(=O)O/N=C(\N)Cc2cccs2)cc1[N+](=O)[O-] | 69% | -4% | 11 | 10µM* | 13 | 0%
CCCOc1cccc(-c2cc(C(=O)NNC(=S)NCC)c3ccccc3n2)c1 | 10µM* | 64% | 87* | . | 25* | 7%
COc1ccc(-n2c(C)cc(C(=O)COC(=O)c3cc(NC(=O)c4cccs4)c(OC)c(OC)c3)c2C)cc1 | 1.9µM* | -2% | 17 | ? | -1 | 5%
CCC(=O)Nc1ccc2ccccc2c1 | 46% | 22% | 27 | 86% | 21 | 7%
Cc1ccccc1CNC(=O)C(C)Sc1ccccc1 (configuration not stated) | . | 0% | . | . | . | .
O=C(COC(=O)c1cccnc1)Nc1ccc2c(c1)OCO2 | -24% | 4% | 26 | 0% | 16 | -1%
CCC(=O)Nc1cccc(C(=O)c2ccccc2)c1 | 15% | -2% | 2 | . | 11* | -13%
Cc1cc(C)cc(NC(=O)c2sc3nc4n(c(=O)c3c2C)N=C(c2ccccc2)CS4)c1 | . | . | 23 | . | 14 | .
CCN(CC(=O)Nc1ccc(OC)cc1)C(=O)C1CCN(C(=O)c2ccc(Cl)cc2)CC1 | ? | 107% | . | ? | . | 3%
Cc1sc2cc3c(c(C(=O)c4ccccc4)[n+]2c1C)-c1cccc2cccc-3c12 | 0.83µM* | -29% | 8 | 0.33µM* | -1 | -77%
Cc1cccc(N2CCN(C(=O)C3CCN(c4ncnc5c4nc4n5CCCCC4)CC3)CC2)c1C | -11% | -3% | -8 | ? | 3 | -3%
FC(F)(F)c1nnc2c(Sc3ccccc3)nc3ccccc3n12 | -18% | 37% | -26 | -14% | 28* | 0%
O=C(Nc1nc2ccccc2c(=O)s1)c1ccc(F)cc1Cl | 16% | 3% | 32 | 44% | 18 | 1%
O=C(O)c1cc(NC(=O)c2ccc(Br)cc2)cc(NC(=O)c2ccc(Br)cc2)c1 | 17% | -4% | -6 | 63% | -3 | 2%
COCC(C)NC(=O)c1ccccc1OC(C)=O (configuration not stated) | -5% | -7% | -9 | . | -3 | 0%
C=CCn1cc(/C=N/Nc2nc3ccccc3[nH]2)c2ccccc21 | ? | -27% | 74* | 83% | 40* | 3%
O=C(COC(=O)CN1C(=O)C2CCCCC2C1=O)Nc1cc(F)ccc1F (configuration not stated) | 45% | -29% | . | -2% | . | -6%
CCCC(=O)Nc1ccc(C#Cc2ccccc2)cc1 | 52% | 12% | 115* | -34% | 51* | -5%
COc1ccc(-c2ccnc3nc(N4CCN(c5ccccc5)CC4)nn23)cc1 | ? | -2% | -3 | 9.3µM* | 4 | 3%
Nc1ccc(NC(=O)c2cccs2)c(Cl)c1 | 194% | 0% | 55* | ? | 32* | -2%
COc1ccc(C(=O)N2CCC(n3nccc3NC(=O)C3CC3)CC2)cc1F | ? | -16% | -6 | 19% | 9 | 10%
